# From PMC11062922 (Nature Chemical Biology, 2023)
# Read-outs that look alike come from different tables or passages of the source.
# Tests used:
# [1] = tested on: TNK1; settings: read-out: apparent Kd, n = 1
# [2] = tested on: TTK; settings: read-out: apparent Kd, n = 1
# [3] = compound concentrations:100 nM and 1000 nM (sheet 'Lestaurtinib' of Supplementary Table 1),run:Lestaurtinib_02438_R2,Plate:MR008
# [4] = compound concentrations:100 nM and 1000 nM (sheet 'Lestaurtinib' of Supplementary Table 1),run:Lestaurtinib_02496_R2,Plate:MR013
# [5] = compound concentrations:100 nM and 1000 nM (sheet 'Lestaurtinib' of Supplementary Table 1),run:Lestaurtinib_02566_R1,Plate:MR014
# [6] = compound concentrations:100 nM and 1000 nM (sheet 'Lestaurtinib' of Supplementary Table 1),run:Lestaurtinib_02566_R2,Plate:MR014
# [7] = compound concentrations:100 nM and 1000 nM (sheet 'Lestaurtinib' of Supplementary Table 1),run:Lestaurtinib_02566_R3,Plate:MR014
# [8] = compound concentrations:100 nM and 1000 nM (sheet 'Lestaurtinib' of Supplementary Table 1),run:Lestaurtinib_02572_R2,Plate:MR015
# [9] = compound concentrations:100 nM and 1000 nM (sheet 'Lestaurtinib' of Supplementary Table 1),run:Lestaurtinib_02577_R3,Plate:MR016
# [10] = compound concentrations:100 nM and 1000 nM (sheet 'Lestaurtinib' of Supplementary Table 1),run:Lestaurtinib_02606_R3,Plate:MR019
# [11] = compound concentrations:100 nM and 1000 nM (sheet 'Lestaurtinib' of Supplementary Table 1),run:Lestaurtinib_02624_R1,Plate:MR020
# [12] = compound concentrations:100 nM and 1000 nM (sheet 'Lestaurtinib' of Supplementary Table 1),run:Lestaurtinib_02624_R3,Plate:MR020
# [13] = compound concentrations:100 nM and 1000 nM (sheet 'Lestaurtinib' of Supplementary Table 1),run:Lestaurtinib_02724_R1,Plate:MR021
# [14] = compound concentrations:100 nM and 1000 nM (sheet 'Lestaurtinib' of Supplementary Table 1),run:Lestaurtinib_02748_R2,Plate:MR024
# [15] = compound concentrations:100 nM and 1000 nM (sheet 'Lestaurtinib' of Supplementary Table 1),run:Lestaurtinib_02752_R2,Plate:MR025
# [16] = compound concentrations:100 nM and 1000 nM (sheet 'Lestaurtinib' of Supplementary Table 1),run:Lestaurtinib_02765_R2,Plate:MR026
# [17] = compound concentrations:100 nM and 1000 nM (sheet 'Lestaurtinib' of Supplementary Table 1),run:Lestaurtinib_02765_R3,Plate:MR026
# [18] = compound concentrations:100 nM and 1000 nM (sheet 'Lestaurtinib' of Supplementary Table 1),run:Lestaurtinib_02768_R2,Plate:MR028
# [19] = compound concentrations:100 nM and 1000 nM (sheet 'Lestaurtinib' of Supplementary Table 1),run:Lestaurtinib_02795_R3,Plate:MR022
# [20] = compound concentrations:100 nM and 1000 nM (sheet 'Lestaurtinib' of Supplementary Table 1),run:Lestaurtinib_02802_R1,Plate:MR029
# [21] = compound concentrations:100 nM and 1000 nM (sheet 'Lestaurtinib' of Supplementary Table 1),run:Lestaurtinib_03260_R1,Plate:MR033
# [22] = compound concentrations:100 nM and 1000 nM (sheet 'Lestaurtinib' of Supplementary Table 1),run:Lestaurtinib_03260_R2,Plate:MR033
substance,measurement,setting,value
Lestaurtinib,potency estimated from few doses,[1]; [3],65.4 nM
same,potency estimated from few doses,"[1]; compound concentrations:100 nM and 1000 nM (sheet 'Lestaurtinib' of Supplementary Table 1),run:Lestaurtinib_02438_R3,Plate:MR008",71.3 nM
same,potency estimated from few doses,"[1]; compound concentrations:100 nM and 1000 nM (sheet 'Lestaurtinib' of Supplementary Table 1),run:Lestaurtinib_02443_R3,Plate:MR009",143 nM
same,potency estimated from few doses,"[1]; compound concentrations:100 nM and 1000 nM (sheet 'Lestaurtinib' of Supplementary Table 1),run:Lestaurtinib_02473_R2,Plate:MR010",98.6 nM
same,potency estimated from few doses,"[1]; compound concentrations:100 nM and 1000 nM (sheet 'Lestaurtinib' of Supplementary Table 1),run:Lestaurtinib_02482_R3,Plate:MR011",222 nM
same,potency estimated from few doses,"[1]; compound concentrations:100 nM and 1000 nM (sheet 'Lestaurtinib' of Supplementary Table 1),run:Lestaurtinib_02487_R3,Plate:MR012",81.8 nM
same,potency estimated from few doses,[1]; [4],95.2 nM
same,potency estimated from few doses,[1]; [5],250 nM
same,potency estimated from few doses,[1]; [6],221 nM
same,potency estimated from few doses,[1]; [7],208 nM
same,potency estimated from few doses,[1]; [8],53.4 nM
same,potency estimated from few doses,"[1]; compound concentrations:100 nM and 1000 nM (sheet 'Lestaurtinib' of Supplementary Table 1),run:Lestaurtinib_02577_R1,Plate:MR016",240 nM
same,potency estimated from few doses,[1]; [9],209 nM
same,potency estimated from few doses,"[1]; compound concentrations:100 nM and 1000 nM (sheet 'Lestaurtinib' of Supplementary Table 1),run:Lestaurtinib_02584_R3,Plate:MR017",220 nM
same,potency estimated from few doses,"[1]; compound concentrations:100 nM and 1000 nM (sheet 'Lestaurtinib' of Supplementary Table 1),run:Lestaurtinib_02606_R2,Plate:MR019",45.1 nM
same,potency estimated from few doses,[1]; [10],274 nM
same,potency estimated from few doses,[1]; [11],219 nM
same,potency estimated from few doses,[1]; [12],91.7 nM
same,potency estimated from few doses,[1]; [13],256 nM
same,potency estimated from few doses,"[1]; compound concentrations:100 nM and 1000 nM (sheet 'Lestaurtinib' of Supplementary Table 1),run:Lestaurtinib_02724_R3,Plate:MR021",60 nM
same,potency estimated from few doses,[1]; [14],97 nM
same,potency estimated from few doses,"[1]; compound concentrations:100 nM and 1000 nM (sheet 'Lestaurtinib' of Supplementary Table 1),run:Lestaurtinib_02752_R1,Plate:MR025",245 nM
same,potency estimated from few doses,[1]; [15],209 nM
same,potency estimated from few doses,"[1]; compound concentrations:100 nM and 1000 nM (sheet 'Lestaurtinib' of Supplementary Table 1),run:Lestaurtinib_02752_R3,Plate:MR025",208 nM
same,potency estimated from few doses,"[1]; compound concentrations:100 nM and 1000 nM (sheet 'Lestaurtinib' of Supplementary Table 1),run:Lestaurtinib_02765_R1,Plate:MR026",352 nM
same,potency estimated from few doses,[1]; [16],275 nM
same,potency estimated from few doses,[1]; [17],357 nM
same,potency estimated from few doses,"[1]; compound concentrations:100 nM and 1000 nM (sheet 'Lestaurtinib' of Supplementary Table 1),run:Lestaurtinib_02766_R2,Plate:MR027",20.7 nM
same,potency estimated from few doses,"[1]; compound concentrations:100 nM and 1000 nM (sheet 'Lestaurtinib' of Supplementary Table 1),run:Lestaurtinib_02766_R3,Plate:MR027",55.7 nM
same,potency estimated from few doses,[1]; [18],79.2 nM
same,potency estimated from few doses,"[1]; compound concentrations:100 nM and 1000 nM (sheet 'Lestaurtinib' of Supplementary Table 1),run:Lestaurtinib_02768_R3,Plate:MR028",115 nM
same,potency estimated from few doses,[1]; [19],213 nM
same,potency estimated from few doses,[1]; [20],81.9 nM
same,potency estimated from few doses,"[1]; compound concentrations:100 nM and 1000 nM (sheet 'Lestaurtinib' of Supplementary Table 1),run:Lestaurtinib_03172_R2,Plate:MR031",211 nM
same,potency estimated from few doses,"[1]; compound concentrations:100 nM and 1000 nM (sheet 'Lestaurtinib' of Supplementary Table 1),run:Lestaurtinib_03172_R3,Plate:MR031",85.4 nM
same,potency estimated from few doses,"[1]; compound concentrations:100 nM and 1000 nM (sheet 'Lestaurtinib' of Supplementary Table 1),run:Lestaurtinib_03252_R1,Plate:MR032",243 nM
same,potency estimated from few doses,[1]; [21],279 nM
same,potency estimated from few doses,[1]; [22],258 nM
same,potency estimated from few doses,"[2]; compound concentrations:100 nM and 1000 nM (sheet 'Lestaurtinib' of Supplementary Table 1),run:Lestaurtinib_02339_R1,Plate:MR001",1930 nM
same,potency estimated from few doses,"[2]; compound concentrations:100 nM and 1000 nM (sheet 'Lestaurtinib' of Supplementary Table 1),run:Lestaurtinib_02339_R2,Plate:MR001",812 nM
same,potency estimated from few doses,"[2]; compound concentrations:100 nM and 1000 nM (sheet 'Lestaurtinib' of Supplementary Table 1),run:Lestaurtinib_02364_R2,Plate:MR002",1820 nM
same,potency estimated from few doses,"[2]; compound concentrations:100 nM and 1000 nM (sheet 'Lestaurtinib' of Supplementary Table 1),run:Lestaurtinib_02364_R3,Plate:MR002",1130 nM
same,potency estimated from few doses,"[2]; compound concentrations:100 nM and 1000 nM (sheet 'Lestaurtinib' of Supplementary Table 1),run:Lestaurtinib_02367_R1,Plate:MR003",172 nM
same,potency estimated from few doses,"[2]; compound concentrations:100 nM and 1000 nM (sheet 'Lestaurtinib' of Supplementary Table 1),run:Lestaurtinib_02367_R2,Plate:MR003",2190 nM
same,potency estimated from few doses,"[2]; compound concentrations:100 nM and 1000 nM (sheet 'Lestaurtinib' of Supplementary Table 1),run:Lestaurtinib_02422_R1,Plate:MR006",786 nM
same,potency estimated from few doses,"[2]; compound concentrations:100 nM and 1000 nM (sheet 'Lestaurtinib' of Supplementary Table 1),run:Lestaurtinib_02422_R2,Plate:MR006",1690 nM
same,potency estimated from few doses,"[2]; compound concentrations:100 nM and 1000 nM (sheet 'Lestaurtinib' of Supplementary Table 1),run:Lestaurtinib_02422_R3,Plate:MR006",1630 nM
same,potency estimated from few doses,"[2]; compound concentrations:100 nM and 1000 nM (sheet 'Lestaurtinib' of Supplementary Table 1),run:Lestaurtinib_02437_R1,Plate:MR007",94.9 nM
same,potency estimated from few doses,"[2]; compound concentrations:100 nM and 1000 nM (sheet 'Lestaurtinib' of Supplementary Table 1),run:Lestaurtinib_02437_R3,Plate:MR007",1430 nM
same,potency estimated from few doses,"[2]; compound concentrations:100 nM and 1000 nM (sheet 'Lestaurtinib' of Supplementary Table 1),run:Lestaurtinib_02438_R1,Plate:MR008",800 nM
same,potency estimated from few doses,[2]; [3],1970 nM
same,potency estimated from few doses,"[2]; compound concentrations:100 nM and 1000 nM (sheet 'Lestaurtinib' of Supplementary Table 1),run:Lestaurtinib_02443_R1,Plate:MR009",1400 nM
same,potency estimated from few doses,"[2]; compound concentrations:100 nM and 1000 nM (sheet 'Lestaurtinib' of Supplementary Table 1),run:Lestaurtinib_02473_R1,Plate:MR010",950 nM
same,potency estimated from few doses,"[2]; compound concentrations:100 nM and 1000 nM (sheet 'Lestaurtinib' of Supplementary Table 1),run:Lestaurtinib_02496_R1,Plate:MR013",1370 nM
same,potency estimated from few doses,[2]; [4],1410 nM
same,potency estimated from few doses,[2]; [5],936 nM
same,potency estimated from few doses,[2]; [6],821 nM
same,potency estimated from few doses,[2]; [7],717 nM
same,potency estimated from few doses,[2]; [8],1840 nM
same,potency estimated from few doses,"[2]; compound concentrations:100 nM and 1000 nM (sheet 'Lestaurtinib' of Supplementary Table 1),run:Lestaurtinib_02572_R3,Plate:MR015",1440 nM
same,potency estimated from few doses,[2]; [9],1700 nM
same,potency estimated from few doses,"[2]; compound concentrations:100 nM and 1000 nM (sheet 'Lestaurtinib' of Supplementary Table 1),run:Lestaurtinib_02601_R1,Plate:MR018",1370 nM
same,potency estimated from few doses,"[2]; compound concentrations:100 nM and 1000 nM (sheet 'Lestaurtinib' of Supplementary Table 1),run:Lestaurtinib_02601_R2,Plate:MR018",1620 nM
same,potency estimated from few doses,"[2]; compound concentrations:100 nM and 1000 nM (sheet 'Lestaurtinib' of Supplementary Table 1),run:Lestaurtinib_02601_R3,Plate:MR018",1610 nM
same,potency estimated from few doses,[2]; [10],1510 nM
same,potency estimated from few doses,[2]; [11],1430 nM
same,potency estimated from few doses,"[2]; compound concentrations:100 nM and 1000 nM (sheet 'Lestaurtinib' of Supplementary Table 1),run:Lestaurtinib_02624_R2,Plate:MR020",1760 nM
same,potency estimated from few doses,[2]; [12],1430 nM
same,potency estimated from few doses,[2]; [13],1210 nM
same,potency estimated from few doses,"[2]; compound concentrations:100 nM and 1000 nM (sheet 'Lestaurtinib' of Supplementary Table 1),run:Lestaurtinib_02741_R1,Plate:MR023",1340 nM
same,potency estimated from few doses,"[2]; compound concentrations:100 nM and 1000 nM (sheet 'Lestaurtinib' of Supplementary Table 1),run:Lestaurtinib_02741_R2,Plate:MR023",998 nM
same,potency estimated from few doses,[2]; [14],1150 nM
same,potency estimated from few doses,"[2]; compound concentrations:100 nM and 1000 nM (sheet 'Lestaurtinib' of Supplementary Table 1),run:Lestaurtinib_02748_R3,Plate:MR024",1440 nM
same,potency estimated from few doses,[2]; [15],1240 nM
same,potency estimated from few doses,[2]; [16],1440 nM
same,potency estimated from few doses,[2]; [17],907 nM
same,potency estimated from few doses,"[2]; compound concentrations:100 nM and 1000 nM (sheet 'Lestaurtinib' of Supplementary Table 1),run:Lestaurtinib_02768_R1,Plate:MR028",2150 nM
same,potency estimated from few doses,[2]; [18],2240 nM
same,potency estimated from few doses,"[2]; compound concentrations:100 nM and 1000 nM (sheet 'Lestaurtinib' of Supplementary Table 1),run:Lestaurtinib_02795_R1,Plate:MR022",1410 nM
same,potency estimated from few doses,[2]; [19],750 nM
same,potency estimated from few doses,[2]; [20],996 nM
same,potency estimated from few doses,"[2]; compound concentrations:100 nM and 1000 nM (sheet 'Lestaurtinib' of Supplementary Table 1),run:Lestaurtinib_02802_R2,Plate:MR029",924 nM
same,potency estimated from few doses,"[2]; compound concentrations:100 nM and 1000 nM (sheet 'Lestaurtinib' of Supplementary Table 1),run:Lestaurtinib_02802_R3,Plate:MR029",1410 nM
same,potency estimated from few doses,"[2]; compound concentrations:100 nM and 1000 nM (sheet 'Lestaurtinib' of Supplementary Table 1),run:Lestaurtinib_02896_R3,Plate:MR030",953 nM
same,potency estimated from few doses,"[2]; compound concentrations:100 nM and 1000 nM (sheet 'Lestaurtinib' of Supplementary Table 1),run:Lestaurtinib_03252_R2,Plate:MR032",1310 nM
same,potency estimated from few doses,[2]; [21],896 nM
same,potency estimated from few doses,[2]; [22],1540 nM
same,potency estimated from few doses,"[2]; compound concentrations:100 nM and 1000 nM (sheet 'Lestaurtinib' of Supplementary Table 1),run:Lestaurtinib_03260_R3,Plate:MR033",806 nM
